# Rows were chosen to be rich in hits. Some 6.1% of all compounds tested hit in one or more screens of this group.
# ATXN2 expr inh – ATXN2 expression inhibition; actives 0.72% (n = 360,000); HEK-293 ATXN2-luciferase reporter, luminescence, 24 h; Potency, µM (highest dose often 57 µM), for the others: top-dose activity change, negative = inhibition, hits mostly inhibitors; also: % is scaled to controls: 0 for no effect and ±100 for the full control effect; nearly all actives have a fitted effect of over 55% in size
#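 ATXN2-luciferase reporter cells (luciferase flanked by upstream and downstream ATXN2 gene portions) were treated 24 h at 37 °C with compounds at up to 57 uM. SteadyGlo luminescence gave expression; GF-AFC fluorescence gave viability.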
# RORg inh – ROR gamma (mouse) transcription inhibition | P51450 | Drosophila S2 Gal4-RORgamma UAS-luciferase reporter, 20 h | Potency, µM (doses to about 53.6 µM), without a hit: at the highest dose activity change, negative = inhibition, usual class: inhibitors | actives 5.4% (n = 310,000); also: % is scaled to controls: 0 for no effect and ±100 for the full control effect; nearly all actives have a fitted effect of over 60% in size
# Target sequence (P51450 whole entry, looked up, the tested form may be a part): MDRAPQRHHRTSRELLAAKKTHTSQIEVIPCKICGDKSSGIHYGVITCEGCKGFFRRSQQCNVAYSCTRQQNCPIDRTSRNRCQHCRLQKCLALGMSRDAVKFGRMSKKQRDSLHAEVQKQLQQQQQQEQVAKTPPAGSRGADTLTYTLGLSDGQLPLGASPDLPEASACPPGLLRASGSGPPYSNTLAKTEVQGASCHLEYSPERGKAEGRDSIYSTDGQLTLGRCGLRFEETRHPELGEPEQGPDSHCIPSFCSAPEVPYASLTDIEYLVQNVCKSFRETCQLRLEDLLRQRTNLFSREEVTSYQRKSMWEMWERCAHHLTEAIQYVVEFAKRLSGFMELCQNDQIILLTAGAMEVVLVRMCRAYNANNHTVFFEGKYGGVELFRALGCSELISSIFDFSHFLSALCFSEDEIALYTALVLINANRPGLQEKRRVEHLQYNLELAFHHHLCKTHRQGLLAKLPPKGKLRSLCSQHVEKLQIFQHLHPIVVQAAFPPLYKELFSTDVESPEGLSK
#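 Luciferase reporter read in Schneider cells carrying Gal4-RORγ (mouse) and UAS-Photinus luciferase; cells given compound 1 h before 700 uM copper sulfate induction, then incubated 20 h at ambient temperature.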
# TGFb SMAD3 inh – TGF-b pathway inhibition. HepG2 CAGA-GFP TGF-b/SMAD3 reporter, GFP fluorescence, 18 h; TGF-beta stimulated, 500 pg/mL final. Potency, µM (series often up to 46.1 µM), for inactives: at the top dose activity, negative = inhibition, most hits filed as inhibitors. actives 1.2% (n = 410,000). AID 588855; also: % is scaled to controls: 0 for no effect and ±100 for the full control effect; nearly all actives have a fitted effect of over 65% in size
#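 Read-out: total well GFP (ex488/em500-530) summed from mean per-cell fluorescence. Cells: HEPG2 CAGA-GFP, 1% FBS DMEM, 18 h at 37 degrees C with 500 pg/mL final TGF-beta. Unstimulated wells served as the full-inhibition control; stimulated DMSO wells = 0%.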
# HepG2 tox – HepG2 cytotoxicity, counter-screen for TGF-b inhibitors | Potency, µM (top dose mostly 46.1 µM), inactives show at the highest dose activity change, negative = cytotoxicity, most hits filed as cytotoxic | AID 588856 | actives 0.76% (n = 410,000) | HepG2 CAGA-GFP viability, ATP luminescence, 18 h
#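 CellTiter-Glo luminescence gave cytotoxicity after 18 hours at 37 degrees C. The cells were HepG2 CAGA-GFP in 1% FBS DMEM, stimulated with 500 pg/mL TGF-beta after compound addition. %Activity was normalised to no-cell wells (complete cell-killing) and DMSO (no toxicity), and curves were fitted and classified.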
# VP16 counter – counter-screen for ROR gamma inhibitors: Gal4-VP16 reporter; Drosophila S2 Gal4-VP16 UAS-luciferase, luminescence, 20 h; Potency, µM (highest dose often 53.6 µM), inactives show top-dose activity, negative = inhibition, hits mostly inhibitors; actives 3.5% (n = 310,000);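 also: Gal4-VP16 expression switched on by copper sulfate through the metallothionein promoter; % is scaled to controls: 0 for no effect and ±100 for the full control effect; nearly all actives have a fitted effect of over 50% in size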
# S2 tox – viability counter-screen for ATXN expression inhibitors. S2 cells (HEK-293 line with an ATXN2-luciferase reporter) viability, CellTiter-Fluor protease fluorescence, 24 h. Potency, µM (doses to about 56.7 µM), actives largely listed as cytotoxic. actives 0.49% (n = 400,000). AID 651635; also: nearly all actives have a fitted effect of over 40% in size
# Active calls of the source: *; i = inactive; ? = inconclusive; nt = no result given; [ ] = remark or other dose. Calls follow the shape of the dose curve; as a rule, active = well fitted curve in the direction sought with a large enough effect; inconclusive = small, poorly fitted or top-dose-only effect, or another doubt; inactive = no such curve, though single readings can be large; an effect the other way counts as inactive or inconclusive. Potency is read from the fitted curve at half-maximal effect.
SMILES,ATXN2 expr inh,RORg inh,TGFb SMAD3 inh,HepG2 tox,VP16 counter,S2 tox
C[C@@]12CC(=O)NC1N(C(=O)c1cccc(C(F)(F)F)c1)C(c1ccccc1OC(=O)c1cccc(C(F)(F)F)c1)C2 (stereo not given in full),-8%,-30%,13µM*,-40%,-13%,?
Cc1ccc2c(c1)CN(CCNC(=O)c1n[nH]c3c1CCCC3)CC(C)O2 (stereo not given),nt,nt,nt,nt,nt,i
CC1=NN(c2ccc(Cl)cc2)C(=O)C1,-14%,-2%,?,-16%,?,i
CCCOc1ccc(-c2cc(C(F)(F)F)c(C#N)c(SCCC(=O)O)n2)cc1,8%,nt,12%,-37%,nt,i
O=S(=O)(NCc1csc(-c2cccs2)n1)c1cccc(C(F)(F)F)c1,16%,1%,16µM*,-97%,-6%,nt
COc1ccccc1OCCC(=O)OCC(=O)c1[nH]c(C)c(C(C)=O)c1C,9%,14µM*,-1%,-24%,?,i
CCN1CCc2c(sc(-n3cccc3)c2C(C)NC(=O)Nc2ccccc2C)C1 (stereo not given),nt,nt,?,-16%,nt,nt
COc1ccccc1/C=C/C=N/n1c(-c2ccc(F)cc2)n[nH]c1=S,-9%,2µM*,-4%,18%,-8%,i
ClC(Cl)c1nnc(-c2ccccc2)c(-c2c[nH]c3ccccc23)n1,-19%,2%,13µM*,-57%,2%,i
CC(C)n1nc(C(=O)Nc2nc3ccccc3[nH]2)c2ccccc2c1=O,-26%,1.8µM*,2%,-18%,?,i
COc1ccc2cc(-c3nnc(Nc4ccccc4)s3)c(=O)oc2c1,9%,nt,8%,0%,nt,i
CCOC(=O)CCc1c(C)nc2cc(-c3cc(OC)cc(OC)c3)[nH]n2c1=O,8%,nt,-5%,-4%,nt,i
CCOc1ccc(/C=C2/SC(=S)N(CCC(=O)Nc3ccc(C(=O)O)cc3)C2=O)cc1,16%,?,-7%,0%,4%,i
Cc1cc(=O)n2nc(N3CCC(C(=O)Nc4ccc(Br)cc4F)CC3)sc2n1,-5%,nt,-28%,-9%,nt,i
C=CCSc1ncc(C(=O)OCC)c(N)n1,39%,12%,-1%,-5%,0%,i
CC(C)C(NC(=O)c1ccc2c(c1)OCCO2)c1nc2ccccc2[nH]1 (stereo not given),-18%,-12%,-14%,-7%,3%,i
CCCCN(CC)CCCNC(=O)c1cc2c(=O)n(CC)c3ccccc3c2s1,?,-27%,13µM*,-100%,-16%,?
Cc1ccc(NC(=O)CSc2n[nH]c(-c3ccccn3)n2)cc1,?,4.5µM*,2%,-22%,5.6µM*,i
COc1ccccc1CCNC(C)CCc1ccc(O)cc1 (stereo not given),-26%,nt,16%,-23%,nt,i
CCOc1ccc(-c2nnc(-c3ccccc3)o2)cc1,-1%,10µM*,0%,4%,?,i
COc1ccc(CCNC(=S)Nc2ccc(OC)cc2)cc1,2%,3.5µM*,-20%,-27%,10µM*,i
Cc1ccc(NC(=O)COc2ccccc2CNC(C)(C)CC(C)(C)C)cc1,25µM*,-33%,?,11µM*,2%,22µM*
CCCN=C(C)c1c(-c2ccccc2)[nH]n(-c2nc3ccccc3s2)c1=O,6%,2.5µM*,-4%,-3%,-25%,i
Cc1cccc(N2CCN(C(=O)CN3C(=O)COc4ccc(S(=O)(=O)N5CCCC5)cc43)CC2C)c1 (stereo not given),11%,nt,-22%,-29%,nt,?
CCOc1ccc(C(=O)Nc2ccc3nc(Nc4cccc(C(F)(F)F)c4)cc(C)c3c2)cc1OCC,4%,nt,9%,4%,nt,i
COc1ccccc1-n1cc(CN2CCOc3ccc(CN4C[C@@H](C)O[C@@H](C)C4)cc3C2)cn1,nt,nt,nt,nt,nt,i
CCOC(=O)c1ccc(NC(=S)N(CCN(C)C)C(C)c2ccncc2)cc1 (stereo not given),nt,0%,14%,-21%,1%,?

# Screening data (PubChem)
